Calls of active or inactive are those of the source. The rule behind the calls is not given here.

In this experiment the target is Pantothenate synthetase (Mycobacterium tuberculosis (strain ATCC 25618 / H37Rv)) (UniProt P9WIL5). The experiment is described as follows: Recombinant Mtb pantothenate synthetase (PanC) inhibitors, coupled enzyme, confirmatory (AID 375).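 Note: 0% = full reaction with vehicle and 100% = no enzyme background.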 To be noted: coupled enzyme assay; at 10 µM, stronger effect = higher value.
Chain of Pantothenate synthetase (Mycobacterium tuberculosis (strain ATCC 25618 / H37Rv)) (P9WIL5 whole entry, looked up): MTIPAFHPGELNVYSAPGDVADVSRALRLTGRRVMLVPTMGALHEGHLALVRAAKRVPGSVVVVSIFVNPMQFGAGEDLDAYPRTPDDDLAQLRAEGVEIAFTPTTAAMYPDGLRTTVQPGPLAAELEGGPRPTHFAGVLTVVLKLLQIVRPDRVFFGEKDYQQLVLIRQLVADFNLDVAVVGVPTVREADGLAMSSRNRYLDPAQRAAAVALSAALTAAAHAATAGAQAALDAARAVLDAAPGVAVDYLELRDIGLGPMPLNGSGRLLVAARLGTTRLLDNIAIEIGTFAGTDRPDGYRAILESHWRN
As usually defined, the inhibition is the share of the control response that was lost under treatment. Regarding `Cc1ccc(-c2noc(C3CCCN(C(=O)c4ccc(F)cc4F)C3)n2)cc1` (stereo not given), the inhibition was 0% (inactive). As to `COc1cccc(Oc2ccc(N)cn2)c1`, the inhibition is 0% (inactive). For the compound `Cn1c(=O)c2c(ncn2CC(=O)OCC(=O)NC2CCCc3ccccc32)n(C)c1=O` (stereo not given), the inhibition is 3% (inactive). `O=C(/C=N/O)NCc1ccncc1`: the inhibition was 1% (inactive). As for `CC(C[N+](C)(C)C)OC(N)=O` (stereo not given), the inhibition is 0% (inactive). For `CCCc1nnc2n1N=C(c1ccc(-c3cc(Cl)ccc3Cl)o1)CS2`, the inhibition was 0% (inactive). In the case of `COc1ccccc1N1CCN(CCCNC(=O)Nc2ccccc2)CC1`, the inhibition is 10% (inactive). In the case of `CCn1nnnc1SCC(=O)N1CCOCC1`, the inhibition was 11% (inactive). For `CCn1cc(S(=O)(=O)CC(=O)Nc2ccc(OC)cc2)c2ccccc21`, the inhibition is 1% (inactive). As for `COc1cc(NC(=O)Cc2ccccc2OC)cc(OC)c1`, the inhibition was 0% (inactive).

Regarding `CCOC(=O)C(NC(=O)OC(C)C)(Nc1nccs1)C(F)(F)F` (stereo not given), the inhibition is 2% (inactive).

`O=C1CC(c2ccco2)=Nc2ccccc2N1`: the inhibition is 6% (inactive).

On to `Cc1cnc(NC(=O)C2=C(O)c3ccccc3S(=O)(=O)N2C)s1`, for which the inhibition was 0% (inactive). For `CCCCn1nnc(NC(=O)c2cc3ccccc3o2)n1`, the inhibition is 0% (inactive).

On to `O=C(O)CCc1ccc(-c2cccs2)n1NC(=O)c1ccco1`, for which the inhibition was 0% (inactive).

For `CC(C)CCNC(=O)C(c1cccs1)N(CC1CCCO1)C(=O)Cn1nnc2ccccc21` (stereo not given), the inhibition is 0% (inactive). For `CCOC(=O)c1cccc(NC(=O)CS(=O)(=O)Cc2nc(-c3cccc(OC)c3)oc2C)c1`, the inhibition was 0% (inactive). As to `COc1ccc2cc(C(c3nnnn3C(C)(C)C)N3CCc4ccccc4C3)c(=O)[nH]c2c1` (stereo not given), the inhibition is 11% (inactive).

In the case of `CCn1c(SCC(=O)Nc2ccc3c(c2)OCO3)nc2c(c1=O)SC(C)C2` (stereo not given), the inhibition was 0% (inactive). Turning to `Cc1oc(-c2ccccc2F)nc1CS(=O)(=O)CC(=O)N1CCCCCC1`, the inhibition is 1% (inactive). On to `CC1(C)CC(=O)C(CC2=C(O)CC(C)(C)CC2=O)=C(O)C1`, for which the inhibition is 4% (inactive).

For `CCSc1oc(-c2cccs2)nc1S(=O)(=O)c1ccccc1`, the inhibition was 4% (inactive). Take `COc1ccc(S(=O)(=O)N2CCC(C(=O)Nc3c(F)cccc3F)CC2)cc1`: the inhibition was 2% (inactive).

For `CNc1ccc(C(O)(C(F)(F)F)C(F)(F)F)cc1C(O)(C(F)(F)F)C(F)(F)F`, the inhibition was 0% (inactive). For the compound `Cc1nc2ccc(NC(=O)N3CCC(c4ccccc4)C3)cc2nc1C` (stereo not given), the inhibition was 0% (inactive).

Consider `Cn1c(SCCN2CCCCC2)nnc1-c1ccccc1Br`, for which the inhibition was 0% (inactive). `CCOc1ccccc1C1CC(=O)NC(SCC)=C1C#N` (stereo not given): the inhibition is 0% (inactive). On to `CCOC(=O)c1csc(NC(=O)C2CCCCC2)n1`, for which the inhibition was 2% (inactive).

`C#CCN1C(=O)C(O)(CC(=O)c2cccc(OC)c2)c2ccccc21` (stereo not given): the inhibition is 0% (inactive).

As to `Cc1ccc(N2C(=O)c3oc4ccccc4c(=O)c3C2c2cccc(O)c2)nc1` (stereo not given), the inhibition was 0% (inactive). As for `CC(C)OC(=O)C(C)(C)Oc1ccc(C(=O)c2ccc(Cl)cc2)cc1`, the inhibition is 0% (inactive). Turning to `O=C(COC(=O)c1cncc(Br)c1)NCCC1=CCCCC1`, the inhibition was 0% (inactive).

As to `CCOC(=O)c1cnc(-n2nc(C)cc2C)nc1Nc1cccc(C(C)=O)c1`, the inhibition is 0% (inactive).

Take `Cc1ncoc1C(=O)Nc1cccc(Cl)c1C`: the inhibition is 1% (inactive).

For the compound `CCc1nnc(NC(=O)CSc2nnc(-c3cc4ccccc4cc3O)n2CC)s1`, the inhibition was 6% (inactive). As to `Cc1ccc(NC2=NC(c3ccccc3)n3c(nc(C)cc3=O)N2)cc1` (stereo not given), the inhibition was 13% (inactive). As for `COc1ccc(Cn2c(N)c(C#N)c3nc4ccccc4nc32)cc1OC`, the figure is 1% (inactive). Next, `CCCn1c2c(c(O)c(C(=O)NC)c1=O)CCCC2`: 5% (inactive); `C/C(Cl)=C\Cn1c(NCCc2ccccc2)nc2c1c(=O)n(C)c(=O)n2C`: 1% (inactive). For `CC(C)C1C2=C(CC(C)(C)CC2=O)ON1c1ccccc1` (stereo not given), the inhibition is 1% (inactive).

For the origin of these results see PubChem BioAssay.
